According to PubChem BioAssay (NCATS):
Inconclusive results are not listed. Activity calls are given as the source filed them. Unless noted, the call rests on the fitted dose curve; in most records, active means well fitted curve in the direction sought with a large enough effect; inconclusive means small, poorly fitted or top-dose-only effect, or another doubt; inactive means no such curve, though single readings can be large; an effect the other way counts as inactive or inconclusive.

Experiments:
[1] = target: Estrogen receptor (Homo sapiens) (UniProt P03372); experiment: qHTS assay for small molecule antagonists of estrogen receptor alpha signaling (AID 588513; active means well fitted curve in the direction sought with a large enough effect in the signal ratio, with a control signal flat, not every such curve was filed as active; the % refers to the signal ratio; further: on the % scale 0 is the no-effect control and ±100 the full control effect)
Sequence of Estrogen receptor (Homo sapiens) (P03372 whole entry, looked up): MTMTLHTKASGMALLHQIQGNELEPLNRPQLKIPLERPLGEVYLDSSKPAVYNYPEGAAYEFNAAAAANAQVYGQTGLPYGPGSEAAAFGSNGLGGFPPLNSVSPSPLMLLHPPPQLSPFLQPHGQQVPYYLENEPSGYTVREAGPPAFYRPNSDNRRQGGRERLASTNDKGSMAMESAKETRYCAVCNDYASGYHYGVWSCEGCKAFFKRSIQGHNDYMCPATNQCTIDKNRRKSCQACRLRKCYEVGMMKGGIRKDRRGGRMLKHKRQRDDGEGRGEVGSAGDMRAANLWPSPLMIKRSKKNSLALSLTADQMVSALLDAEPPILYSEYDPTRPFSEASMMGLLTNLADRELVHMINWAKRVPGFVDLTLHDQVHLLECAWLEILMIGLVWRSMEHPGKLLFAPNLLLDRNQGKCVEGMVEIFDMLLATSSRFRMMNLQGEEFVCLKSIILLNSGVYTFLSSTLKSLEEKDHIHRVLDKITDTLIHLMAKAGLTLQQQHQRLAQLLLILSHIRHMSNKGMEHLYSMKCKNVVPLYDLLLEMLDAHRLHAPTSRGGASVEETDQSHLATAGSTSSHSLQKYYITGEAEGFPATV
Procedure, shortened: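 ER-alpha-UAS-bla GripTite HEK 293 cells in 2% charcoal/dextran-treated FBS medium; compounds titrated (1:2, duplicate), then stimulated with 0.5 nM 17-beta-estradiol for 18 h at 37C. CCF4 beta-lactamase fluorescence; Hill-fit IC50 and efficacy.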

[2] = target: Estrogen receptor (Homo sapiens) (UniProt P03372); experiment: qHTS assay for small molecule agonists of estrogen receptor alpha signaling (AID 588514; calls by dose curve;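 further: 0% = vehicle only and 100% = reference agonist; nearly all actives have a fitted effect of over 70% in size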)
Procedure, shortened: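 Efficacy is expressed against 20 nM 17-beta-estradiol (100%) and DMSO basal (0%); EC50 from Hill equation. Assay: beta-lactamase reporter in ER-alpha-UAS-bla HEK 293 cells, 18 h compound incubation, CCF4 detection.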

[3] = target: Glucocorticoid receptor (Homo sapiens) (UniProt P04150); experiment: qHTS assay for small molecule antagonists of glucocorticoid receptor signaling (AID 588533; active means well fitted inhibition curve with a large enough effect in the signal ratio, with a control signal flat, not every such curve was filed as active; the % refers to the signal ratio;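 further: cells stimulated with 2 nM dexamethasone as agonist; on the % scale 0 is the no-effect control and ±100 the full control effect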)
Sequence of Glucocorticoid receptor (Homo sapiens) (P04150 whole entry, looked up): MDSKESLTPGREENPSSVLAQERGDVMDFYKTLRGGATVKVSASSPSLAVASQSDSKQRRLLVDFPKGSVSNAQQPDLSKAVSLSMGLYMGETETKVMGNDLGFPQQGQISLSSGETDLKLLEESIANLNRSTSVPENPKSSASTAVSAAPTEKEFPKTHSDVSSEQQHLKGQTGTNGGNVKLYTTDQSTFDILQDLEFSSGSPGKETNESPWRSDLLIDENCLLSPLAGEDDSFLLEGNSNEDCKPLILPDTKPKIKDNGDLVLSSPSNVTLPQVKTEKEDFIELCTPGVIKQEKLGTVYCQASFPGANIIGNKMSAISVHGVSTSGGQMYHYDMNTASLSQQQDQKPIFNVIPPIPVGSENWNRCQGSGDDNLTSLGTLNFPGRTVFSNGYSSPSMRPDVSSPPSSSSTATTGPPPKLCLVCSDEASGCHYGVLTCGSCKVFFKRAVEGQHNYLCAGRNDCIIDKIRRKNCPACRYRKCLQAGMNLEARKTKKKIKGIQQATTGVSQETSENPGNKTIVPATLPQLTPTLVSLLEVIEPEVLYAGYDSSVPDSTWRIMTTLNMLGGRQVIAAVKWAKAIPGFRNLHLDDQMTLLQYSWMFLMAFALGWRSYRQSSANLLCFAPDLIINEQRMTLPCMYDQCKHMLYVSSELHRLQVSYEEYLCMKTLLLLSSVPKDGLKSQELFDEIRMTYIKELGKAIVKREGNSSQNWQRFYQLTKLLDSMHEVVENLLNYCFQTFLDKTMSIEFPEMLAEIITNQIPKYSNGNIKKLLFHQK
Procedure, shortened: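 Antagonist-mode qHTS: compound titrations added to GRE-bla HeLa cells, then dexamethasone 2 nM final; 18 h, 37 C. CCF4 FRET fluorescence normalized to dexamethasone and DMSO; IC50 from Hill fit.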

[4] = qHTS assay for small molecule antagonists of peroxisome proliferator-activated receptor delta signaling (AID 588535; active means well fitted inhibition curve with a large enough effect in the signal ratio, with a control signal flat, not every such curve was filed as active; the % refers to the signal ratio;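 on max response: cells co-treated with a PPAR-delta agonist as stimulator during compound exposure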); conditions: HEK293T PPARd-UAS-bla, beta-lactamase FRET ratio, 18 h; 460 nm channel
Procedure, shortened: (§1)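 Titrations were run on PPAR-delta-UAS-bla HEK293T cells in charcoal/dextran-stripped serum, incubated 18 h at 37 C. CCF4 fluorescence (460/530 nm) after 2 h RT; Hill equation yields IC50 and maximal response.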

[5] = target: Peroxisome proliferator-activated receptor delta (Homo sapiens) (UniProt Q03181); experiment: as above
Sequence of Peroxisome proliferator-activated receptor delta (Homo sapiens) (Q03181 whole entry, looked up): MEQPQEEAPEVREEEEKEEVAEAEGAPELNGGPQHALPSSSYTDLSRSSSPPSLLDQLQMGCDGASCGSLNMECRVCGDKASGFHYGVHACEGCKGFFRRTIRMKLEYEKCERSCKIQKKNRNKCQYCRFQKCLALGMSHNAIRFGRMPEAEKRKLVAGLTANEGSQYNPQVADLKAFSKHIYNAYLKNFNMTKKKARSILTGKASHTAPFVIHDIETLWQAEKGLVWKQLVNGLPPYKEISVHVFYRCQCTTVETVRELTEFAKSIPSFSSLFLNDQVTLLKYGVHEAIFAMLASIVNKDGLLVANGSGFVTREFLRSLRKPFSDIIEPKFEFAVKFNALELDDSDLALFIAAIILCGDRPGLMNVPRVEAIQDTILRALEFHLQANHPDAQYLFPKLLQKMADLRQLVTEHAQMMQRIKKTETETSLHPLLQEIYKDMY
Procedure, shortened: as §1

[6] = target: Peroxisome proliferator-activated receptor gamma (Homo sapiens) (UniProt P37231); experiment: qHTS assay for small molecule agonists of peroxisome proliferator-activated receptor gamma signaling (AID 588536; active means well fitted curve in the direction sought with a large enough effect in the signal ratio, with a control signal flat, not every such curve was filed as active; the % refers to the signal ratio;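 further: 0% = DMSO basal wells and 100% = rosiglitazone at 2 µM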)
Sequence of Peroxisome proliferator-activated receptor gamma (Homo sapiens) (P37231 whole entry, looked up): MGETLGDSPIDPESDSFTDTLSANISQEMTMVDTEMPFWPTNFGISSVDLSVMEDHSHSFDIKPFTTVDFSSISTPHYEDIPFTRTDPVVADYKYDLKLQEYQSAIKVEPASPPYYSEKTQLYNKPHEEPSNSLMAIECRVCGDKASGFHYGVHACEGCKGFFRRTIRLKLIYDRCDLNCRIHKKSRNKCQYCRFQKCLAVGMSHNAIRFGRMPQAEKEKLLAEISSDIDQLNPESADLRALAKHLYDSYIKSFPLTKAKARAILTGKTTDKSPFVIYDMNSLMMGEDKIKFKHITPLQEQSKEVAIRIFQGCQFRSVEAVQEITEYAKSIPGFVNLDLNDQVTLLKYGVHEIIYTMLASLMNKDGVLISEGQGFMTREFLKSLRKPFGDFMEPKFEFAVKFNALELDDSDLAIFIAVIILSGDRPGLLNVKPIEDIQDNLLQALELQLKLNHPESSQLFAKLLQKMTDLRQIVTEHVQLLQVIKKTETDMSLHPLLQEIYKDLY
Procedure, shortened: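 Beta-lactamase reporter read-out: CCF4 fluorescence (ex 405, em 460/530 nm) after 2 h at RT. HEK293 GeneBLAzer cells were treated for 16 h at 37 C. Hill fits gave EC50 and efficacy versus 2 uM rosiglitazone (100%) and DMSO (0%).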

[7] = qHTS assay for small molecule agonists of retinoid X receptor alpha signaling (AID 588544; calls by dose curve;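 on activation: 0% = DMSO basal wells and 100% = reference agonist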); conditions: HEK293T RXRa-UAS-bla, beta-lactamase reporter, 18 h; 530 nm emission
[8] = target: Retinoic acid receptor RXR-alpha (Homo sapiens) (UniProt P19793); experiment: as above
Sequence of Retinoic acid receptor RXR-alpha (Homo sapiens) (P19793 whole entry, looked up): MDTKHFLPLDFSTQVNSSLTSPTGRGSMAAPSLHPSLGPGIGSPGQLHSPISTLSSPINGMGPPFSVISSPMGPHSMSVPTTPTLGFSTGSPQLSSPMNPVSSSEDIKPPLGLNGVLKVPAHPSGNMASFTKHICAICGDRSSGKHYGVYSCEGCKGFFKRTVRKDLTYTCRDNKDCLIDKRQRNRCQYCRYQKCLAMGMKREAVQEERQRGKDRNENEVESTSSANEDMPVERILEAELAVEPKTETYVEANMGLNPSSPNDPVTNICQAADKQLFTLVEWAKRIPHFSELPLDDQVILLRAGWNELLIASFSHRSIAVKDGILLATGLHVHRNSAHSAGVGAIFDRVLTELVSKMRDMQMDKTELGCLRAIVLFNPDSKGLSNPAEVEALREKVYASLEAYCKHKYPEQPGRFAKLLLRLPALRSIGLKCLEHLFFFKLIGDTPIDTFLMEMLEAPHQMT

[9] = target: Thyroid hormone receptor beta (Homo sapiens) (UniProt P10828); experiment: qHTS assay for small molecule agonists of thyroid hormone receptor beta signaling (AID 588545; calls by dose curve)
Sequence of Thyroid hormone receptor beta (Homo sapiens) (P10828 whole entry, looked up): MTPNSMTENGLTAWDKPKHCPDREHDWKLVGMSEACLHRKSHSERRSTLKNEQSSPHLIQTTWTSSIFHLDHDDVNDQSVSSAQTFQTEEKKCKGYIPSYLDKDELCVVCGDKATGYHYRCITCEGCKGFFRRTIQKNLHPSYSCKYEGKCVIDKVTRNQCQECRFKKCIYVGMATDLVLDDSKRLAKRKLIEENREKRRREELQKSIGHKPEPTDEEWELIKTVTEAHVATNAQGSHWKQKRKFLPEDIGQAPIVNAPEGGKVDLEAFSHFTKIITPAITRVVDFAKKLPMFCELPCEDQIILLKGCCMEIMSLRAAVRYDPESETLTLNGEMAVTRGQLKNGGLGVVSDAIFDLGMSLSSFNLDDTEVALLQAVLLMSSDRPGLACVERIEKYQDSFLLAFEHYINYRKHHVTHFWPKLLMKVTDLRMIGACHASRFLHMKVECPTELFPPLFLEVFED
Procedure, shortened: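 In this cell-based screen, titrated compounds act on HEK 293 cells held in medium with 2% charcoal/dextran FBS, NEAA and pyruvate for 18 hrs at 37 C. Responses are expressed relative to T3 (10 nM) as 100% and basal DMSO as 0%.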

[10] = qHTS assay for small molecule antagonists of retinoid X receptor alpha signaling (AID 588546; active means well fitted inhibition curve with a large enough effect in the signal ratio, with a control signal flat, not every such curve was filed as active; the % refers to the signal ratio;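 further: cells stimulated with 9-cis-retinoic acid as agonist; on the % scale 0 is the no-effect control and ±100 the full control effect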); conditions: HEK293T RXRa-UAS-bla, beta-lactamase ratio, antagonist mode; measured here: W530 green channel, cytotoxicity proxy
Procedure, shortened: (§2)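 Beta-lactamase reporter inhibition, read as CCF4 fluorescence ratio (ex 405, em 460/530 nm) after 2 h at RT. HEK293T UAS-bla cells, 2500/well, were stimulated with 9-cis-RA at 500 or 100 nM final alongside test compound for 18 h at 37 C.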

[11] = target: Retinoic acid receptor RXR-alpha (Homo sapiens) (UniProt P19793); experiment: as above; conditions: HEK293T RXRa-UAS-bla, beta-lactamase ratio, antagonist mode
Procedure, shortened: as §2

[12] = qHTS assay for small molecule activators of the nuclear factor-kappa B (NF-kB) signaling pathway (AID 651749; active means well fitted activation curve with a large enough effect in the signal ratio; the % refers to the signal ratio; further: series mostly up to about 77 µM; % of control where 0% means no effect); conditions: NF-kB-bla ME-180 cells, beta-lactamase FRET ratio, 16 h; activation: stronger effect = higher value
Procedure, shortened: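 Activation measured after 16 hr compound treatment at 37C, 5% CO2, of 2,000 ME-180 cells/well stably expressing an NF-kB response element–driven beta-lactamase reporter, via FRET-disruption fluorescence.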

[13] = qHTS assay for environmental chemicals that activate the Aryl hydrocarbon Receptor (AhR) signaling pathway (AID 651777); conditions: 1A2-DRE human hepatoma cells, luciferase, 24 h; activation: stronger effect = higher value; further: % of control where 0% means no effect; nearly all actives have a fitted effect of over 15% in size
Procedure, shortened: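 Following a 24 hr incubation with test chemicals at 37 C and 5% CO2, 1A2-DRE human hepatoma cells received One-Glo reagent; after 30 min at room temperature, luciferase output reflected CYP1A2 induction via AhR.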

[14] = target: Peroxisome proliferator-activated receptor alpha (Homo sapiens) (UniProt Q07869); experiment: qHTS assay for small molecule agonists of the peroxisome proliferator-activated receptor alpha (PPARalpha) signaling pathway (AID 651778); conditions: PathHunter PPARalpha complementation, chemiluminescence, 6 h; max response: stronger effect = higher value; further: % of control where 0% means no effect
Sequence of Peroxisome proliferator-activated receptor alpha (Homo sapiens) (Q07869 whole entry, looked up): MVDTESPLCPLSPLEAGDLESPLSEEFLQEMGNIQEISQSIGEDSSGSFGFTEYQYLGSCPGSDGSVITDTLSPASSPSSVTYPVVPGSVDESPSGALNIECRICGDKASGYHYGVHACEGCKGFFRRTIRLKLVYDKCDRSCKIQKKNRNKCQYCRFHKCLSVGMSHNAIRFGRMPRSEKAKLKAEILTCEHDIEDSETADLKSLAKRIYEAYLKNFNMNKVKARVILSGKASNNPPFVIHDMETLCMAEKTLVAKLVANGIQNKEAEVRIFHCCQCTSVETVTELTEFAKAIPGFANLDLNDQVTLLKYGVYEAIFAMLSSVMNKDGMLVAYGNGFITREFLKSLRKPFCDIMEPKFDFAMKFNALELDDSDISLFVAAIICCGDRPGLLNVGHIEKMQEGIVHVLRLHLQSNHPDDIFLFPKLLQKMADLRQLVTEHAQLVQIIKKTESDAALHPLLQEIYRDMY
Procedure, shortened: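 Chemiluminescence from complemented enzyme reported PPARalpha activation in cells after 6 hr of compound treatment at 37 C. The detection reagent was incubated for 60 min at room temperature, and compounds were scored as agonists.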

[15] = qHTS assay for small molecule agonists of the antioxidant response element (ARE) signaling pathway measured by Nrf2-dependant transcriptional activity (AID 720636; active means well fitted curve in the direction sought with a large enough effect in the repeat runs; an effect the other way counts as inactive or inconclusive;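 further: HepG2 cells with an ARE-driven luciferase reporter; % of control where 0% means no effect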)
Procedure, shortened: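 ONE-Glo luminescence, read 30 min after reagent addition at room temperature, reflected ARE reporter activity in HepG2 cells that had been incubated with compound for 16 hr at 37 C in 1% dialyzed FBS.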

[16] = qHTS assay for small molecule agonists of the antioxidant response element (ARE) signaling pathway measured by Nrf2-dependant transcriptional activity - cell viability counter screen (AID 720653; active means well fitted curve in the direction sought with a large enough effect in the repeat runs; an effect the other way counts as inactive or inconclusive; further: potency means the concentration at half of the fitted maximal effect; on max response: on the % scale 0 is the no-effect control and ±100 the full control effect); conditions: ARE-bla HepG2 viability, CellTiter-Glo ATP luminescence, 16 h; max response: stronger effect = lower value
Procedure, shortened: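 Cytotoxicity counter screen: intracellular ATP quantified by CellTiter-Glo luminescence in the same ARE-bla HepG2 plates, after 16 h compound exposure and a 2 h beta-lactamase substrate step.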

[17] = qHTS assay for cell viability of HEK293 cells (AID 743288); conditions: ATP luminescence (CellTiter-Glo), 18 h; max response: stronger effect = lower value; further: nearly all actives have a fitted effect of over 50% in size; further: potency means the concentration at half of the fitted maximal effect
Procedure, shortened: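 Steps: plate 2,000 parental HEK293 cells per well; incubate ≥5 h, 37 C; add compounds in DMSO; incubate 18 h, 37 C; add CellTiter-Glo; wait 30 min at room temperature; read luminescence.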

[18] = qHTS assay for cell viability of the p53RE-bla HCT-116 cell line (AID 743292); further: nearly all actives have a fitted effect of over 55% in size; further: potency means the concentration at half of the fitted maximal effect
Procedure, shortened: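 After plating at 4,000 cells per well and a 5 h rest at 37 C, HCT-116 cells carrying p53RE-bla received test chemicals in DMSO. Sixteen hours later at 37 C, CellTiter-Glo was added and luminescence recorded following 30 min at room temperature.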

[19] = target: Nuclear receptor subfamily 1 group I member 2 (Rattus norvegicus) (UniProt Q9R1A7); experiment: qHTS assay for small molecule activators of the rat pregnane X receptor (rPXR) signaling pathway (AID 651751; call rule not given here; further: 0% is about no effect); conditions: rPXR reporter cells, luciferase (One-Glo), 24 h
Sequence of Nuclear receptor subfamily 1 group I member 2 (Rattus norvegicus) (Q9R1A7 whole entry, looked up): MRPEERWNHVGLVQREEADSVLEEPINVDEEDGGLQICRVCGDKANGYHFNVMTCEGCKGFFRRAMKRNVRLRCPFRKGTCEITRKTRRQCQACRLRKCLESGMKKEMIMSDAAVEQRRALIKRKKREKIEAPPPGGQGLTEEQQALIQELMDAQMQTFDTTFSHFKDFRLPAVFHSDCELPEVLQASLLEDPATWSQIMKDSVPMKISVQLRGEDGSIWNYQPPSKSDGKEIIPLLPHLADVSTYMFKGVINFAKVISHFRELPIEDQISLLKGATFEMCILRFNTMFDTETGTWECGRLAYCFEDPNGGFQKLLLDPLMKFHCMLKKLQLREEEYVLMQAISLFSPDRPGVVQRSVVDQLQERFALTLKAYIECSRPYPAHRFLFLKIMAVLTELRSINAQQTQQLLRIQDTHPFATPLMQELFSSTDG

[20] = qHTS assay for small molecule activators of the human pregnane X receptor (PXR) signaling pathway (AID 720659; call rule not given here; further: 0% is about no effect)

CC(C)(C)c1cccc(C(C)(C)C)c1O
-8.93%: max response [7]
-10.7%: max response [10]
-24.3%: max response [4]
inactive: Potency [1] | Potency [2] | Potency [3] | Potency [5] | outcome [6] | Potency [8] | Potency [9] | max response [11] -0.1% | activation [12] -0.872% | activation [13] 0.241% | max response [14] -2.21% | Potency [15] | max response [16] -3.7% | max response [17] 0.51% | Potency [18] | max response [19] 0.577% | outcome [20]

NN(c1ccccc1)c1ccccc1
-11.7%: max response [10]
23.6%: max response [4]
-8.85%: max response [7]
inactive: Potency [1] | Potency [2] | Potency [5] | Potency [8] | Potency [9] | max response [11] -14.4% | activation [12] -2.86% | activation [13] 3.15% | max response [14] -1.16% | Potency [15] | max response [16] -7.4% | max response [17] -10.4% | Potency [18] | max response [19] 1.92%

C=Cc1ccccc1Br
-4.64%: max response [7]
1.9%: max response [10]
inactive: Potency [1] | Potency [2] | Potency [3] | Potency [5] | outcome [6] | Potency [8] | Potency [9] | max response [11] -9.99% | activation [12] -1.27% | activation [13] 1.62% | max response [14] 0.716% | Potency [15] | max response [16] -11.1% | max response [17] -11.7% | Potency [18] | max response [19] -0.877% | outcome [20]
-10.1%: max response [4]

C/C=C/C=C/CCCCCCCO
11.1%: max response [7]
19.5%: max response [10]
inactive: Potency [1] | Potency [2] | Potency [3] | Potency [5] | Potency [8] | Potency [9] | max response [11] -19.2% | activation [12] -0.666% | activation [13] -1.79% | max response [14] 0.881% | Potency [15] | max response [16] -8.82% | max response [17] -6.91% | Potency [18] | max response [19] -0.307% | outcome [20]
19.3%: max response [4]

CCCCOCCOCCOC(=O)CCCCC(=O)OCCOCCOCCCC
-9.1%: max response [7]
-1.41%: max response [10]
inactive: Potency [1] | Potency [2] | Potency [3] | Potency [5] | outcome [6] | Potency [8] | Potency [9] | max response [11] 5.79% | activation [12] -0.225% | activation [13] -0.636% | Potency [15] | max response [16] -2.75% | max response [17] -4.73% | max response [19] -6.4%
22.3%: max response [4]

C=C[Si](OCCOC)(OCCOC)OCCOC
inactive: Potency [1] | Potency [2] | Potency [3] | Potency [5] | outcome [6] | Potency [8] | Potency [9] | max response [11] 2.22% | activation [13] 0.581% | max response [14] -0.929% | Potency [15] | max response [17] -9.27% | Potency [18] | max response [19] 1.26% | outcome [20]
25.9%: max response [4]
-8.04%: max response [10]
-7.07%: max response [7]

CC(=O)/C=C/C1C(C)=CCCC1(C)C (stereo unspecified)
1.01%: max response [10]
-18.3%: max response [4]
0.774%: max response [7]
inactive: Potency [1] | Potency [2] | Potency [5] | outcome [6] | Potency [8] | Potency [9] | max response [11] -10.8% | activation [13] 0.579% | max response [14] -0.682% | Potency [15] | max response [16] 1.13% | max response [17] -13.5% | max response [19] 8.79%

OCC(CO)(CO)COCC(CO)(CO)CO
-6.03%: max response [7]
-4.98%: max response [10]
inactive: Potency [1] | Potency [2] | outcome [6] | Potency [8] | Potency [9] | max response [11] -11.8% | activation [12] -2.64% | activation [13] 3.82% | max response [14] 0.242% | Potency [15] | max response [16] 3.18% | max response [17] -12.4% | Potency [18] | max response [19] 3.21%

OC1CCC(C2CCCCC2)CC1 (stereo unspecified)
-5.21%: max response [10]
inactive: Potency [1] | Potency [2] | Potency [3] | Potency [5] | outcome [6] | Potency [8] | Potency [9] | activation [13] -1.51% | max response [14] -0.35% | Potency [15] | max response [16] -10.1% | max response [17] -12.9% | Potency [18] | max response [19] -2.53% | outcome [20]
-2.23%: max response [7]
-39.9%: max response [4]

Nc1c(N=Nc2ccc(S(=O)(=O)CCOS(=O)(=O)O)cc2)c(S(=O)(=O)O)cc2cc(S(=O)(=O)O)c(N=Nc3ccc(S(=O)(=O)CCOS(=O)(=O)O)cc3)c(O)c12
-7.65%: max response [7]
-15.1%: max response [4]
active: Potency [16] 35.5 µM | Potency [17] 35.5 µM | Potency [18] 25.1 µM
-13.3%: max response [10]
inactive: Potency [1] | Potency [2] | Potency [5] | Potency [8] | Potency [9] | max response [11] -5.5% | activation [12] 1.61% | activation [13] -7.65% | max response [14] -8.75% | Potency [15] | max response [19] -11.2% | outcome [20]

NCCCCCCCCCCCC(=O)O
-12%: max response [10]
20.5%: max response [4]
-5.4%: max response [7]
inactive: Potency [1] | Potency [2] | Potency [3] | Potency [5] | outcome [6] | Potency [8] | Potency [9] | max response [11] 2.61% | activation [12] -0.832% | activation [13] -1.28% | max response [14] -1.44% | Potency [15] | max response [17] 6.09% | Potency [18] | max response [19] -0.534% | outcome [20]

O=c1[nH]c(=O)c2[nH]cnc2[nH]1
-11.9%: max response [4]
-13.2%: max response [7]
inactive: Potency [1] | Potency [2] | Potency [3] | Potency [5] | outcome [6] | Potency [8] | max response [11] -1.52% | activation [12] -1.45% | activation [13] 0.87% | Potency [15] | max response [16] 0.287% | max response [17] -12.8% | Potency [18] | max response [19] 0.842% | outcome [20]
-4.54%: max response [10]
